GLS inhibitor: blocks human kidney-isoform glutaminase activity; GLS enzymatic activity, qHTS titration; 0.21% of 410,000 active; Potency, µM (series often up to 45.5 µM), hits mostly inhibitors; O94925; AID 624170
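Assay buffer: 45 mM KH2PO4 pH 8.2, 0.02% Tween-20. hKGA acts on L-glutamine (1 mM solution added); product glutamate is reported by an oxidase/peroxidase Amplex Red coupling, with fluorescence taken at baseline and 30 min.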
TCR activator: T cell receptor activation; Potency, µM (highest dose often 9.22 µM), actives largely listed as activators; 330,000 tested, under 10 active; primary human leukocytes, anti-CD3, IL-2 HTRF, 48 h
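Using a-CD3 beads without co-stimulation, primary human leukocytes were exposed to compounds for 48 hr. An HTRF IL-2 kit measured the cytokine, with europium-to-d2 energy transfer producing emission at 665nm upon 320nm excitation.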
BRCA1 expr act: activators of BRCA1 expression | MCF7-BRCA1-FFLuc reporter, luminescence, 48 h; response scale: scaled: vehicle 0%, 10 µM genistein 100% | AID 624202 | 1.1% of 380,000 active | Potency, µM (series often up to 46.1 µM), actives largely listed as activators; note: nearly all actives have a fitted effect of over 80% in size
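Cells: MCF7-BRCA1-FFLuc, 2000/well. Exposure: 48 h, 37 °C, 5% CO2. Read: luminescence, 15 min post-substrate. Controls: genistein 10 microM (maximal activation), DMSO (neutral).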
TSHR antagonist: human thyrotropin receptor antagonism; activity change, negative = inhibition, % at 11.5 µM; 0.2% of 330,000 active; TSHR-expressing cells, TSH-stimulated cAMP HTRF, 2 h; stronger effect = lower value; P16473;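 active = activity change below a set negative limit, meaning inhibition stronger than a set level, cut at about -70% in these data; inconclusive = activity change between two set negative limits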
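Freshly harvested TSHR cells receive pin-tooled compound, then EC80 TSH at 4nM final. After 2 hours at 37 deg C, antibody in lysis buffer and cAMP-d2 are added; 30 minutes at ambient temperature precede the HTRF read.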
N370S GC mod: N370S glucocerebrosidase modulation, Gaucher chaperone candidate | AID 2101 | 0.092% of 330,000 active | Potency, µM (top dose mostly 59.4 µM), actives largely listed as inhibitors | N370S GC spleen homogenate, 4MU-glucoside fluorescence | P04062
p53 reactivator: re-activators of mutant p53 | H1299 p53-A138V BP100-luciferase reporter, luminescence, 24 h | 0.063% of 320,000 active | Potency, µM (titrated, usually from 92.2 µM), usual class: activators; note: nearly all actives have a fitted effect of over 45% in size
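p53-null H1299 cells stably carrying temperature-sensitive p53-A138V and a BP100-luciferase reporter were pinned with compounds (4-point, 1:5 series) and held 24 hrs at 37 deg C. Luminescence was read 10 min after detection reagent.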
A number is an active result; - = inactive; ? = inconclusive; . = no result given. Sampled rows, rich in hits. Any-hit rate of the full collection: about 1.4%. Unless noted, calls come from the whole dose curve; as a rule, active = well fitted curve in the direction sought with a large enough effect; inconclusive = small, poorly fitted or top-dose-only effect, or another doubt; inactive = no such curve, though single readings can be large; an effect the other way counts as inactive or inconclusive.

SMILES	GLS inhibitor	TCR activator	BRCA1 expr act	TSHR antagonist	N370S GC mod	p53 reactivator
CC1(C)SC(=S)N(/N=C/c2ccccc2O)C1N(O)C(=O)Nc1ccccc1 (stereo not drawn)	1µM	-	-	-	-	-
O/N=C/c1ccc(OCc2ccccc2F)c(Cl)c1	-	-	2.82µM	-	-	?
COc1ccc2[nH]cc(CCNc3ccnc(-c4ccccc4C)n3)c2c1	.	.	.	.	14µM	.
CC(=O)N=C1SC2CS(=O)(=O)CC2N1c1ccc(-c2nc3ccc(C)cc3s2)cc1 (stereo not drawn)	.	-	.	-	-	?
C/C(=C1/C=Nc2ccccc21)c1ccc(N(C)C)cc1	.	.	-	.	.	.
O=C(CN1CCN(c2ccccc2O)CC1)NC(c1ccccc1)c1ccccc1	-	-	-	-	-	-
COc1ccc(-n2nc(C(=O)NCC(=O)Nc3cc(OC)c(OC)c(OC)c3)c3ccccc3c2=O)cc1	-	-	-	-	?	-
Cc1c(O)ccc2c1OC(C)(C)CC2	.	.	-	.	.	.
Clc1cccc2sc(N3CCCC3)nc12	-	.	?	-	-	?
CCO[C@@H](Cc1ccc(OCCc2ccc(OS(C)(=O)=O)cc2)cc1)C(=O)O	-	.	.	.	.	.
CN(C)c1ccc(C(CNC(=O)c2cccs2)N(C)C)cc1 (stereo not drawn)	-	-	13µM	-	-	?
Cc1ccc(CSc2ccc(-c3ccco3)nn2)cc1	-	-	3.55µM	-	-	?
O=C(Nc1ccccc1)N1CC=C(c2ccc(F)cc2)CC1	-	-	4µM	-	-	?
O=C(CNC(=O)c1ccc(Cl)cc1)c1ccccc1	-	-	?	.	.	.
Cc1ccc(NC(=O)c2ccc(OC(=O)COc3cccc(Cl)c3)cc2)cc1	-	-	3.5µM	-	-	?
Cc1cccc(N2CCN(C(=O)C3CCN(S(=O)(=O)c4cccs4)CC3)CC2)c1C	-	.	.	.	.	.
COc1cc(C=NNC(=O)c2ccccc2-n2cccc2)ccc1O	12.6µM	-	-	.	.	-
c1coc(-c2nc(-c3ccncc3)no2)c1	-	-	3.16µM	-	-	?
COc1ccc2[nH]cc(CCNc3ccnc(-c4ccc(C(=O)N(C)C)cc4)n3)c2c1	.	.	.	.	-	.
Cc1cccc(NC(=O)CCCN2C(=O)C3CC=CCC3C2=O)c1 (stereo not drawn)	-	-	-	-	-	-
COc1ccc(CCNC[C@H](O)COc2cccc(C)c2)cc1OC	-	.	.	.	.	.
Cc1cccc(-c2ncc(S(=O)(=O)C(C)(C)C)c(N)n2)c1	-	-	5.01µM	-	-	-
CC1Sc2ccc(C(=O)OCc3ccccc3Cl)cc2NC1=O (stereo not drawn)	-	-	6.3µM	-	-	?
O=[N+]([O-])c1ccc(COc2ccc(CN3CCCCC3)cc2)cc1	-	-	7.94µM	.	.	.
O=C(Nc1ccon1)c1ccc(N2CCCCC2)c([N+](=O)[O-])c1	-	-	12.6µM	-	-	-
SMILES	GLS inhibitor	TCR activator	BRCA1 expr act	TSHR antagonist	N370S GC mod	p53 reactivator
CCN(CC)/[N+]([O-])=N/OCOC(=O)c1ccccc1OC(C)=O	.	.	-	.	.	.
CCC(c1ccccc1)C(CC)c1cc(O)c(O)c(O)c1 (stereo not drawn)	11.2µM	-	-	.	.	.
CC(C)COc1ccc(-c2nnn(CC(=O)N3CCCC3)n2)cc1	-	-	10µM	-	-	?
CSCC[C@H](N)C(=O)N[C@@H](CO)C(=O)N[C@@H](CCCN=C(N)N)C(=O)N1CCC[C@H]1C(=O)N[C@@H](C)C(=O)N[C@@H](CS)C(=O)N1CCC[C@H]1C(=O)N[C@@H](CC(N)=O)C(=O)N[C@@H](CC(=O)O)C(=O)N[C@@H](CCCCN)C(=O)N[C@@H](Cc1ccc(O)cc1)C(=O)N[C@@H](CCC(=O)O)C(=O)O	.	.	.	.	-	.
FC(F)(F)c1ccccc1-c1nc(NCc2cccs2)c2ccccc2n1	.	.	.	.	-	.
COc1ccccc1OCc1cc(C(=O)N2CCN(C)C(c3ccccc3)C2)no1 (stereo not drawn)	-	-	10µM	-	-	?
Nc1c(C(=O)Nc2ccc(Cl)c(C(F)(F)F)c2)sc2nc(-c3ccncc3)ccc12	-	.	.	.	.	.
COc1ccc(CNC(=O)CCS(=O)(=O)c2cc3c(cc2Cl)NC(=O)CO3)cc1	-	-	-	-119.5	-	-
COc1cccc(COC(=O)c2ccc3c(c2)NC(=O)C(C)S3)c1OC (stereo not drawn)	-	-	-	-	-	-
c1ccc(-c2ccc(N3CC[C@@]4(CCCNC4)C3)cc2)cc1	.	.	.	.	-	.
CCCCNC(=O)C(=O)N/N=C/c1ccc(OCc2ccccc2)cc1	-	-	-	-	-	-

Bioassay records: PubChem, National Center for Advancing Translational Sciences (NCATS)
